Many of the other results were omitted from the sample, so hits are more common in it than they were.
aSyn UTR act: Activators via SNCA 5'UTR binding, MLPCN | alpha-synuclein 5'UTR reporter, activators screen | activity score, % (tested at 7.5 µM), hits read low | 300,000 tested, 7.1% active | AID 1814, 2009; in the data active = activity score below about -60%
Numbers without * were called inactive.

SMILES | aSyn UTR act
Cc1ccc(OCc2ccc(C(=O)Nc3nccs3)o2)cc1C | -110*
CN(C(=O)c1ccco1)c1nc(-c2ccccc2)cs1 | -158*
O=[N+]([O-])c1ccccc1N/N=C/c1ccc2c(c1)OCO2 | -95*
Cc1cc2oc3cc(NCCC4CCCN4C)ccc3c(=O)c2cc1C (stereo not drawn) | -184*
CN(/N=C/c1cccnc1)c1cnc2ccccc2n1 | -139*
O=C(/C=C/c1ccc2c(c1)OCCCO2)c1ccccc1O | -311*
COc1ccc(-c2nc(-c3ccncc3)no2)cc1OC | -121*
CC(C)c1ccc(C(=O)Nc2cccnc2)cc1 | -96*
Cc1ccc(C(=O)Nc2c3c(nn2C(C)(C)C)CS(=O)(=O)C3)cc1[N+](=O)[O-] | -79*
C/C(=N\NC(=O)c1cc(C2CC2)nc2ccccc12)c1ccc(O)cc1O | 74
CC(C)NC(=O)c1cc(-c2cccs2)on1 | -127*
Nc1ccc(-c2nc3ccc(N)cc3[nH]2)cc1 | -62*
COc1ccc(/C=C/C(=O)Nc2cc(=O)n(C)c(=O)n2C)cc1 | -104*
CC(C)(C)C(=O)N1CCN(c2nc3ccc(Cl)cc3s2)CC1 | -237*
Cc1ccc(C(=O)Nc2ncc(Cc3ccc(F)cc3)s2)o1 | -107*
Cc1cccc(C)c1OCC(O)CN(Cc1ccccc1O)C1CCCCC1 (stereo not drawn) | 62
COc1cc(SC)ccc1C(=O)Nc1ccccc1C#N | -192*
O=c1[nH]c(-c2ccco2)nc2sc3c(c12)CCCC3 | -125*
CCS(=O)(=O)c1ccc2oc(Nc3ccccc3Br)nc2c1 | -108*
CCSc1nnc(NC(=O)/C=C/c2ccco2)s1 | -320*
COc1ccc(/C=C2\CCn3c2nc2ccccc2c3=O)cc1OC | -256*
O=[n+]1c2c(n([O-])c3cc(F)c(N4CCCC4)cc31)CCCC2 | -77*
COc1ccc(NC(=O)c2cccc(OC(F)F)c2)cc1Cl | -197*
O=C(Nc1nnc(-c2ccccc2)o1)C1CCCCC1 | -63*
Nc1nc(-c2ccc3c(c2)OCCO3)cs1 | -86*
SMILES | aSyn UTR act
O=C(CSCC(=O)Nc1nc(-c2ccc3c(c2)OCO3)cs1)Nc1nccs1 | -111*
CCn1cc(Cl)c(C(=O)Nc2nccs2)n1 | -82*
O=C(CSc1nnc(-c2ccc(O)cc2)o1)Nc1ccccc1Br | -132*
CCCN(CC(=O)Nc1cc(Cl)ccc1Cl)C(=O)/C=C/c1ccco1 | -68*
N#C/C(=C(/O)c1ccc(-c2cccc([N+](=O)[O-])c2)o1)c1nc2ccccc2s1 | -105*
O=C(N/N=C/c1ccsc1)c1c[nH]c2ccccc12 | -126*
CCCOc1ccc2c(C)c(CC(=O)OC)c(=O)oc2c1 | -118*
CC(=O)Nc1nc(-c2ccc3ccccc3c2)cs1 | -143*
O=C(NCC1CCCO1)c1sc2cc(Cl)ccc2c1Cl (stereo not drawn) | -124*
CCc1ccc(/C=C2\SC(=S)N(CCCC(=O)Nc3ccc(C(=O)O)cc3)C2=O)cc1 | 109
Cc1nc2c(s1)sc1ccccc12 | -76*
COc1cccc2cc(C(=O)NCCc3ccccc3)oc12 | -84*
Cc1ccc(NC(=O)Nc2cccc(F)c2)nc1 | -176*
CCOC(=O)c1sc(NC(=O)c2ccc(Br)o2)cc1C | -236*
Cc1cc(N2CCCCC2)nc2ccc(NC(=O)CCC(=O)NCCC(C)C)cc12 | -131*
Cc1nn(-c2cc(C)c3ccccc3n2)c2c1CCC2 | -90*
Cc1ccc(NC(=O)Nc2ccccc2CC[N+](=O)[O-])cc1 | -79*
Cc1ccc(-c2cc(C(=O)NC3=NCCS3)c3ccccc3n2)cc1C | -168*
N=C1C(c2nc(-c3ccc(Cl)cc3)cs2)=C(O)CN1NC(=O)c1ccc(O)cc1 | -73*
CC[C@@H](C)[C@H](CNC)NC[C@@H](Cc1cccc2ccccc12)NCCc1cccc(C(F)(F)F)c1 | 125
O=C(N=C1SCC(=O)N1c1ccccc1Cl)c1ccco1 | -174*
N#Cc1c(-c2ccccc2)ccnc1Oc1ccccc1 | -75*
CNc1ncc(C(=O)c2ccc(F)cc2)s1 | -112*
COc1ccc(NC(=O)Cc2ccccc2)cc1 | -101*
Cc1ccnc(NC(=O)c2ccc([N+](=O)[O-])s2)c1 | -238*
SMILES | aSyn UTR act
Cc1cc(/C=N/NC(=O)c2ccsc2)c(C)n1-c1cnccn1 | -77*
CCN(CC)c1ccc(-c2nc3cnccc3n2C)cc1 | -111*
CC(C)n1nnnc1SCC(=O)Nc1ccc2c(c1)OCCO2 | -109*
O=C(/C=C/c1cccnc1)c1ccc(NC(=O)c2cccc(Br)c2)cc1 | -103*
CC(=O)N1CCc2cc(S(=O)(=O)NCCC(=O)Nc3ccc4c(c3)OCCO4)ccc21 | -176*
COc1ccc(Cl)cc1C(=O)Nc1nc2ccc(S(C)(=O)=O)cc2s1 | -73*
O=C(Nc1ccc2c(c1)CCC2)Nc1ccc2c(c1)OCO2 | -111*
Cc1ccc(C(=O)Nc2ccccc2C(=O)Nc2ccccn2)cc1Cl | -70*
CCOC(=O)COn1c(=O)c(-c2cc3ccccc3o2)[n+]([O-])c2ccccc21 | -114*
O=C(Cn1cnc2ccccc2c1=O)Nc1ccc2c(c1)OCCO2 | -110*
O=C(Nc1cccnc1)Nc1ccccc1Cl | -72*
O=C(Nc1ccc(F)cc1)Nc1ccc2c(c1)OCO2 | -109*
Nc1cc(N)nc(SCCOc2ccccc2F)n1 | -81*
CC1(C)CC(=O)C(C(=O)/C=C/c2ccco2)C(=O)C1 | -73*
CCN(CC)CCOC(=O)c1ccc(NC(=O)CCCN2C(=O)S/C(=C/c3ccc(OC)cc3)C2=S)cc1 | 97
Nc1ccc(Nc2nc(-c3ccncc3)cs2)cc1 | -135*
O=C(CN1CCCCC1)Nc1nc(-c2ccc(Cl)cc2)cs1 | -74*
Cc1ccccc1C(=O)NCC(=O)c1ccccc1 | -135*
O=C(O)c1cc(N/N=C/c2ccc(-c3ccccc3)cc2)ccc1Cl | -202*
O=C(CCc1nnc(CCCc2ccccc2)o1)NCCCC1CCCC1 | -116*
CCOC(=O)C1=C(COc2ccc(C)cc2)NC(=O)NC1c1cc(C)ccc1C (stereo not drawn) | -86*
O=C1NC(=O)/C(=C\c2ccc(Oc3cnccn3)cc2)S1 | -191*
Fc1ccc(-c2nc3ccccc3[nH]2)cc1 | -96*
Cc1sc2ncnc(NCC(O)c3ccccc3)c2c1C (stereo not drawn) | -104*
Cc1cc2cc(CNC(=O)Nc3ccccc3)ccc2[nH]1 | -98*
SMILES | aSyn UTR act
Cc1cccc(Nc2nc(-c3ccc(O)c(O)c3)cs2)n1 | -224*
C/C(CC(=O)Nc1ccc(F)cc1F)=N\NC(=O)C(=O)N1CCCCC1 | -68*
CC(=O)N(C)c1ccc(NC(=O)Nc2ccccc2C)cc1 | -107*
Cc1cc(/C=C2\SC(N)=NC2=O)c(C)n1-c1ccccc1 | -112*
COc1cccc(C(=O)NCc2ccc(-c3nc4ccccc4s3)cc2)c1 | -109*
Cc1ccc(C(=O)NCC(=O)N2CCCC(C(F)(F)F)C2)s1 (stereo not drawn) | -62*
Cc1ccn2cc(C34CC5CC(CC(C5)C3)C4)nc2c1 | -83*
O=C(c1csc(Nc2ccccc2Cl)n1)N1CCCC1 | -117*
COc1ccc2c(C)c(C)c(=O)oc2c1OC | -84*
O=C(Nc1cccnc1)c1ccc(Oc2ccccc2)cc1 | -70*
COc1ccc2c(c1)C1OCCC1C(c1ccco1)N2 (stereo not drawn) | -76*
N#CC1=C(N)Oc2cc(N)ccc2C1c1cccc(F)c1 (stereo not drawn) | -137*
COc1ccc2nc(NC(=O)CSc3nnnn3C)sc2c1 | -122*
CCn1cc(Br)c(C(=O)Nc2cccc(SC)c2)n1 | -141*
O=C(Nc1ccc2c(c1)OCO2)Nc1ccc(Br)cn1 | -157*

Assay outcomes: PubChem BioAssay, Broad Institute
